We go through eight compounds from PubChem BioAssay (NCI).

Some test systems named below: SR leukemia; RPMI-8226 leukemia; OVCAR-8 ovarian; OVCAR-5 ovarian; OVCAR-4 ovarian; SK-OV-3 ovarian; IGROV1 ovarian; OVCAR-3 ovarian; HS 578T breast; NCI/ADR-RES ovarian; T-47D breast; BT-549 breast; MDA-MB-435 melanoma; SW-620 colon; MCF7 breast; HCT-116 colon; HCC-2998 colon; KM12 colon.
Common to all, as to experiment: NCI-60 one-dose screen, 48 h (100 = growth as untreated, 0 = no growth, -100 = all killed)
Common to all, as to conditions: 10 µM unless noted

Structures are written as SMILES. About 83,000 compounds went through this panel and 20% of them were active in at least one assay; those are over-represented in the sample as a whole.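 Assay: single dose, 48 h. Readout: percent growth (0 = no net growth; negative = cell death). Active: <10.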 Unmarked numbers belong to inactive results. Calls of active or inactive are those of the source.

`O=C(NNc1nc2cc(F)c(F)cc2n2c(CN3CC4CNCC4C3)ccc12)c1cnccn1` (centres undefined): the growth was 12% with SR leukemia; 20.4% in the experiment on RPMI-8226 leukemia; 13.8% with OVCAR-8 ovarian; 42.7% in the experiment with OVCAR-5 ovarian; 22.8% with OVCAR-4 ovarian; 13.3% in the experiment with SK-OV-3 ovarian. In addition, the growth with IGROV1 ovarian is 14.5%; in the experiment with OVCAR-3 ovarian it was 35.9%; in the experiment on HS 578T breast, 72.7%; with NCI/ADR-RES ovarian, 56.7%; in the experiment on T-47D breast it was 20.8%; in the experiment on BT-549 breast it was 28.7%. Besides, the growth was 25.3% in the experiment with MDA-MB-435 melanoma; 23.7% in the experiment on SW-620 colon; 10.9% in the experiment on MCF7 breast; 14.8% in the experiment with HCT-116 colon; 31.7% in the experiment with HCC-2998 colon; 15.4% in the experiment with KM12 colon.

For the compound `COc1ccccc1-n1cc(C#N)c(N)c1C(=O)c1ccc(Br)cc1`, the growth with SR leukemia is 40.3%; in the experiment on RPMI-8226 leukemia, 92.4%; with OVCAR-8 ovarian, 90.7%; in the experiment with OVCAR-5 ovarian, 94.4%; in the experiment with OVCAR-4 ovarian, 96.8%; in the experiment on SK-OV-3 ovarian, 88.7%. The growth was 67.8% with IGROV1 ovarian; 73.3% in the experiment with OVCAR-3 ovarian; 78.4% in the experiment with HS 578T breast; 42.6% with NCI/ADR-RES ovarian; 60% in the experiment on T-47D breast; 88.9% in the experiment on BT-549 breast. Besides, the growth in the experiment with MDA-MB-435 melanoma was 3.09% (active); with SW-620 colon it was 38.7%; in the experiment on MCF7 breast it was 33.5%; in the experiment with HCT-116 colon, 58.8%; with HCC-2998 colon, 71%; in the experiment with KM12 colon it was 39.3%.

In the case of `O=C(/C=C/c1ccc(F)cc1)c1ccc(O)cc1`, the growth in the experiment on SR leukemia was 24.4%; in the experiment on RPMI-8226 leukemia, 23.9%; with OVCAR-8 ovarian it was 98.4%; with OVCAR-5 ovarian it was 103%; in the experiment with OVCAR-4 ovarian, 106%; in the experiment with SK-OV-3 ovarian, 110%. For the same compound, the growth in the experiment with IGROV1 ovarian is 114%; in the experiment with OVCAR-3 ovarian, 83.6%; in the experiment on HS 578T breast, 107%; in the experiment on NCI/ADR-RES ovarian, 106%; in the experiment on T-47D breast, 93.9%; in the experiment with BT-549 breast it was 103%. For the same compound, the growth in the experiment on MDA-MB-435 melanoma is 67%; in the experiment on SW-620 colon it was 81.4%; with MCF7 breast, 30.3%; in the experiment on HCT-116 colon, -44.1% (active); in the experiment with HCC-2998 colon it was 112%; in the experiment on KM12 colon, 59.3%.

Turning to `NS(=O)(=O)c1ccc(Nc2nc(N/N=C/CCc3ccccc3)nc(Nc3ccccc3)n2)cc1`, the growth with SR leukemia is 91.5%; with RPMI-8226 leukemia, 101%; with OVCAR-8 ovarian, 104%; in the experiment with OVCAR-5 ovarian it was 103%; in the experiment with OVCAR-4 ovarian, 104%; in the experiment on SK-OV-3 ovarian, 104%. The growth was 106% in the experiment on IGROV1 ovarian; 117% with OVCAR-3 ovarian; 96.8% in the experiment with HS 578T breast; 113% in the experiment on NCI/ADR-RES ovarian; 102% in the experiment on T-47D breast; 99.4% in the experiment with BT-549 breast. Further, the growth is 101% in the experiment on MDA-MB-435 melanoma; 104% in the experiment on SW-620 colon; 96.3% in the experiment with MCF7 breast; 103% in the experiment with HCT-116 colon; 113% in the experiment on HCC-2998 colon; 109% with KM12 colon.

For `CCO/C=N/C1=C(C#N)C(c2ccc(OC)cc2)c2sc3c(CC)cccc3c2O1` (centres undefined), the growth in the experiment on SR leukemia was 20.1%; in the experiment on RPMI-8226 leukemia, 12.7%; in the experiment on OVCAR-8 ovarian it was 42.9%; with OVCAR-5 ovarian, 43.5%; with OVCAR-4 ovarian, 65%; with SK-OV-3 ovarian, 66.6%. The growth is 38.4% in the experiment on IGROV1 ovarian; -28.8% (active) in the experiment on OVCAR-3 ovarian; 18.2% in the experiment on HS 578T breast; 10.3% in the experiment on NCI/ADR-RES ovarian; 35.8% in the experiment with T-47D breast; 63% in the experiment with BT-549 breast. In addition, the growth in the experiment on MDA-MB-435 melanoma was -39.2% (active); with SW-620 colon, 35.3%; with MCF7 breast, 24.6%; in the experiment with HCT-116 colon, 24.1%; with HCC-2998 colon, 44.3%; with KM12 colon, 18.9%.

On to `ClC(Cl)c1nc(-c2ccco2)n2nc(-c3ccccc3)cc2n1`, for which the growth is 87.3% with SR leukemia; -25.5% (active) in the experiment on RPMI-8226 leukemia; 31.7% in the experiment on OVCAR-8 ovarian; 2.76% (active) with OVCAR-5 ovarian; 36.6% in the experiment with OVCAR-4 ovarian; 51% with SK-OV-3 ovarian. The growth with IGROV1 ovarian was 76.9%; with OVCAR-3 ovarian, -29.9% (active); in the experiment with HS 578T breast it was -2.15% (active); in the experiment on NCI/ADR-RES ovarian, 4.02% (active); with T-47D breast, 32.8%; in the experiment on BT-549 breast it was 87.7%. For the same compound, the growth with MDA-MB-435 melanoma was 24.9%; in the experiment on SW-620 colon, 8.35% (active); in the experiment on MCF7 breast, 1.38% (active); in the experiment with HCT-116 colon, 2.94% (active); in the experiment with HCC-2998 colon it was -53.5% (active); with KM12 colon it was -27.4% (active).

Take `O=C1[C@H]2Cc3c([nH]c4ccccc34)[C@@H](c3c(Cl)cccc3Cl)N2C(=O)CN1C1CCN(CC2CCCCC2)CC1`: the growth was -0.0364% (active) with SR leukemia; 66.2% in the experiment on RPMI-8226 leukemia; 99.6% in the experiment on OVCAR-8 ovarian; 97.8% in the experiment on OVCAR-5 ovarian; 101% with OVCAR-4 ovarian; 109% with SK-OV-3 ovarian. Also, the growth is 53.2% in the experiment on IGROV1 ovarian; 67.9% in the experiment with OVCAR-3 ovarian; 73.5% with HS 578T breast; 91.8% in the experiment with NCI/ADR-RES ovarian; 94% with T-47D breast; 96.5% with BT-549 breast. Moreover, the growth with MDA-MB-435 melanoma was 101%; in the experiment with SW-620 colon, 65.8%; with MCF7 breast, 51.9%; in the experiment on HCT-116 colon it was 35.5%; in the experiment with HCC-2998 colon it was 85.3%; in the experiment with KM12 colon it was 92%.

Turning to `CN1CCN(Cc2ccc(NC(=O)c3cncc(C#Cc4cnc5ccc(N6CCN(C)CC6)nn45)c3)cc2C(F)(F)F)CC1`, the growth is -52.2% (active) in the experiment with SR leukemia; -13.9% (active) in the experiment on RPMI-8226 leukemia; -81.8% (active) in the experiment with OVCAR-8 ovarian; 61.4% with OVCAR-5 ovarian; 10.9% in the experiment with OVCAR-4 ovarian; 92% with SK-OV-3 ovarian. Moreover, the growth with IGROV1 ovarian was -37.2% (active); with OVCAR-3 ovarian it was -76.9% (active); in the experiment with HS 578T breast, -23.1% (active); with NCI/ADR-RES ovarian it was -31.3% (active); in the experiment on T-47D breast, 110%; in the experiment with BT-549 breast, 73%. For the same compound, the growth in the experiment with MDA-MB-435 melanoma was -87.5% (active); with SW-620 colon, -74.9% (active); in the experiment on MCF7 breast, -76.2% (active); with HCT-116 colon it was -20.1% (active); in the experiment on HCC-2998 colon, 54.8%; in the experiment on KM12 colon, -78.8% (active).
